# From the supplement of paper PMC3334620
# Whole data set: some 33,000 sequences, median “E-score (-0.5 to 0.5)” near -0.036, cut for the highest 2% near 0.37. The sample holds the highest values, similar sequences and a random draw of the others, so the mix is not that of the screen.
# Target: T1, Yer064c (UniProt P40041)
# T1 sequence: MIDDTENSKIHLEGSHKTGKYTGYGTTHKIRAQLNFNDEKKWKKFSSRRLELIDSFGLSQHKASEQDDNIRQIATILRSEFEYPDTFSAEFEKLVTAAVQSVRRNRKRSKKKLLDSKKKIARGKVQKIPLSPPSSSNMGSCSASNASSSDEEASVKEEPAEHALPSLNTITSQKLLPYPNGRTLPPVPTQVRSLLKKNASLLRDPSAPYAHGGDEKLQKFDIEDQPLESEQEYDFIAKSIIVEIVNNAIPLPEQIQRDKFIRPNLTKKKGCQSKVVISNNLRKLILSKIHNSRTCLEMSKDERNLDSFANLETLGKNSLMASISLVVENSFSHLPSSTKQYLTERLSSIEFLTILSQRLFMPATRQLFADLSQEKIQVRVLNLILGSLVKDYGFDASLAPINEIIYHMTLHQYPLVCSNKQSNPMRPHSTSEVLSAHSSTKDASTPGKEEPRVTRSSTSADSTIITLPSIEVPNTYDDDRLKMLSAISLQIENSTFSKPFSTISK
# Assay: PBM E-score (8-mer binding enrichment) (E-score (-0.5 to 0.5)); higher = stronger / more preferred TF binding
# Conditions: protein concentration: 200 nM; construct: GST-full length
# Method: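 Universal 'all 10-mer' protein binding microarrays (Agilent AMADID 015681) probed with GST-tagged S. cerevisiae TFs (full-length or DBD) made by in vitro transcription/translation (PURExpress), about 100-200 nM. Bound TF was detected with fluorescent anti-GST. Each ungapped 8-mer (which stands for itself and its reverse complement) is scored by the PBM enrichment score (E-score), a modified Wilcoxon-Mann-Whitney statistic from -0.5 to +0.5, computed with the Universal PBM Analysis Suite. Scale: above 0.35 generally sequence-specific binding.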
row,Sequence,PBM E-score
1,CGTCTTAC,-0.141
2,GACTCGCA,0.414
3,AGCGCGGG,0.00652
4,CGCTTCCA,-0.24
5,ATCCATTC,0.0758
6,GGCAATCA,0.283
7,CAAAGTCG,0.167
8,TCTAATCA,0.386
9,TCCCAAGA,0.0948
10,GACTTAAA,0.325
11,AGTCTTAA,0.387
12,AGCCATGA,0.282
13,CCCAGCTA,-0.0347
14,CCTAGTCC,0.0749
15,CACCCATC,0.102
16,GAGACTCC,0.367
17,GAGTCGCC,0.439
18,CGCGACTC,0.438
19,ATGAGGGG,-0.125
20,AGAAGTCC,-0.056
21,ACAGAAGG,-0.0367
22,GTGACTTA,0.443
23,GAGAGGAA,-0.0878
24,AAGACTAA,0.442
25,ACCTGACT,0.44

row,Sequence,PBM E-score
1,TGACTCCA,0.479
2,AATTGTCA,0.0267
3,ATATAGTA,0.128
4,GTTATCAA,0.041
5,GATTAATA,0.325
6,CGGTCATA,-0.0954
7,AAGTGACC,-0.00564
8,AGAAGAAC,-0.146
9,ATCGCTGA,0.0828
10,CACCAACC,-0.0246
11,CAGGAGTA,0.0894
12,AGCGACGG,-0.139
13,CTAATCAC,0.393
14,TAATCAAA,0.315
15,TCGTCAGA,-0.15
16,ACCGACTC,0.328
17,CCGTAGTA,-0.15
18,AGGCAGTC,0.213
19,CCCATCTA,-0.0727
20,CTAGTCTA,0.205
21,GGCACGGA,-0.127
22,CCTCTGAA,-0.0251
23,CAGTAGTA,0.111
24,GCGAGTCA,0.485
25,CCTGACTA,0.461

row,Sequence,PBM E-score
1,ACGGAGAT,0.0115
2,CTTAGTTA,0.221
3,CAGAAGTC,0.293
4,AGACTCGC,0.336
5,AAGACTGG,0.1
6,CGTCAGTC,0.291
7,CAATCCGG,-0.0586
8,AGGTACCG,-0.156
9,ACTAGTCA,0.456
10,CTACTAAG,0.0152
11,ACAAGACG,-0.027
12,CCTTAGCG,0.0566
13,AGGCACAT,-0.117
14,GCACTGGC,-0.194
15,GTGGCAAC,-0.295
16,AGCGGTCA,-0.0499
17,AAGGACTG,0.184
18,GAGATTAA,0.245
19,AGAGTCAG,0.457
20,CTCACAAA,0.232
21,AAATCATC,0.403
22,AAACCGGC,-0.0714
23,AAATAGTG,0.062
24,AGTCTTTA,0.341
25,AGTCGTAC,0.399

row,Sequence,PBM E-score
1,GACGACGA,0.00788
2,GACTCCAC,0.37
3,GAAGTCAC,0.433
4,AAGATTAC,0.241
5,AAAGTGAC,0.305
6,AACTCACA,0.259
7,CACTTCAA,-0.0203
8,AGTCGCTG,0.303
9,CACTCGAC,-0.0515
10,ACGTCACC,-0.162
11,CGTGACGA,0.0595
12,CACCCTGC,0.118
13,AAGTCTCC,0.107
14,AGGTAGGG,-0.121
15,ATCACCCA,0.135
16,AGGTGCAC,-0.143
17,GTTAATCA,0.451
18,GGGCAAGA,-0.0907
19,GGAACTTA,-0.0956
20,GTAGTCCA,0.262
21,GGGAATGA,0.0959
22,CAACAGGG,-0.202
23,GAGCTTCA,-0.142
24,TATTCCCA,0.00714
25,CACTCGTA,-0.0316

row,Sequence,PBM E-score
1,GATTTGGA,0.0961
2,TCGAGTAA,0.11
3,GACTAAAA,0.429
4,CCAATCAC,0.182
5,ACTAATCG,0.226
6,AGAATCAA,0.243
7,ACGACTCA,0.477
8,GAGGACTA,0.369
9,ATGAGATA,0.0605
10,CTGTGGAA,0.0224
11,ATAGGGGC,-0.262
12,CATCACTA,0.0474
13,ACTAAGTA,0.235
14,CGCGACAA,0.124
15,ACTCATAA,0.375
16,ATTAGTCA,0.484
17,ATTAGTTA,0.153
18,ACATCGGA,0.0356
19,AGCGAGTG,0.0737
20,ATCGGAGC,-0.0582
21,CCTGGGAC,-0.363
22,AGACTACG,0.322
23,ATTGGGAC,0.0416
24,ATTTTTCG,0.00581
25,CCCGTGCC,-0.103

row,Sequence,PBM E-score
1,AGGTCACT,0.0701
2,AAGTCACC,0.447
3,CAGGACTA,0.262
4,AACTAGTC,0.355
5,CCGTCTCA,0.0264
6,AGTCAGAG,0.428
7,CGTCAAAA,-0.0525
8,AATGCTCA,0.0674
9,ATTCCAGG,0.118
10,TACGACGA,0.071
11,GACTCAAA,0.48
12,GGTAATCA,0.433
13,AGAGGCGG,-0.16
14,ACTTCGAA,0.166
15,ATGTCATA,0.013
16,AGGGAAGA,-0.0141
17,CACCGTTA,0.0864
18,CGGCCGGC,-0.134
19,AGAGTCAC,0.485
20,CACTCTAC,0.0903
21,CCACTAAG,0.0593
22,GGTTTCTA,-0.133
23,AGGGCGAC,-0.0248
24,AAGACTTG,0.165
25,CGCCCTTC,-0.212

row,Sequence,PBM E-score
1,TCTAGTCA,0.447
2,ATATAGTC,0.403
3,ACCTGGTC,-0.12
4,GACTCTCA,0.418
5,CAGACTGA,0.134
6,GGCAGCAA,-0.355
7,CTAGAGTA,0.138
8,CGTGATCC,-0.251
9,CGTCAGAC,-0.124
10,ACGAGTCA,0.48
11,AAGTGACG,0.0587
12,ATTGGCTA,0.0683
13,GGTCGCTA,-0.197
14,AAGACTAT,0.417
15,GGACTTAA,0.188
16,CCTTCGCA,-0.293
17,CTTGAGAA,0.136
18,GTACTAAC,0.128
19,AAGTCAGT,0.362
20,AAGCAGCA,-0.264
21,AAGATTTA,0.136
22,CCTTCAGC,-0.126
